Compound activity deposited in PubChem BioAssay by several laboratories.
MBD2 DNA inh = inhibitors of MBD2 binding to methylated DNA, primary screen, biochemical, TR-FRET, DNA-binding domain, human | MBD2 binding to methylated oligonucleotide | Methyl-CpG-binding domain protein 2 (Homo sapiens), Q9UBB5 | inhibition, % at 4.4 µM | 0.31% of 370,000 active | AID 686964, 2013; in the data active = inhibition above about 13%
Target sequence (Q9UBB5 whole entry, looked up, the tested form may be a part): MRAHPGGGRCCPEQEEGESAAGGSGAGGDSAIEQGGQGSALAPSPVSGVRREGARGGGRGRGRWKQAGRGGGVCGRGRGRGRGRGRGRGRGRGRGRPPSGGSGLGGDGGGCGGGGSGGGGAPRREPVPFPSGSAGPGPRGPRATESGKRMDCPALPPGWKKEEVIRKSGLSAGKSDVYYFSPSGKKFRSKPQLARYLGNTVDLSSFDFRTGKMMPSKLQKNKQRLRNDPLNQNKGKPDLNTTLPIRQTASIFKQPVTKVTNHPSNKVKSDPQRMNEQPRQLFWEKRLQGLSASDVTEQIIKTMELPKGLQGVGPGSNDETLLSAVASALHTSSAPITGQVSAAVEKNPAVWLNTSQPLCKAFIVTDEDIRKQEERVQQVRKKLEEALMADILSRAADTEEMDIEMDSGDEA
UHRF1 MBD2 ctr = UHRF1 methylated DNA binding inhibitors, primary screen, counter-screen for MBD2 inhibitor project, biochemical, TR-FRET, human UHRF1, single concentration; E3 ubiquitin-protein ligase UHRF1 (Homo sapiens), Q96T88; UHRF1 binding to methylated oligo; inhibition, % at 4.4 µM; 0.75% of 370,000 active; AID 687016, 2013; in the data active = inhibition above about 21%;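 also: UHRF1 SRA domain binding a hemimethylated CpG hairpin DNA probe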
Rin1 Abl inh = inhibitors of Rin1-Abl protein binding, primary screen, biochemical, TR-FRET; Tyrosine-protein kinase ABL1 (Homo sapiens) + Ras and Rab interactor 1 (Homo sapiens), …; inhibition, % at 7.35 µM; 0.4% of 360,000 active; AID 588664, 2011; in the data active = inhibition above about 5%, passing the limit was not always enough
Neddyl block = inhibitors of cullin neddylation, primary screen, biochemical, TR-FRET, uHTS, NAE and Ubc12 | 0.58% of 360,000 active | NEDD8-conjugating enzyme Ubc12 (Homo sapiens) + NEDD8-activating enzyme E1 regulatory … | calls only at 25 µM; in the data active = inhibition above about 36%
LEDGF integ inh = blockers of LEDGF/p75-dependent integrase strand transfer – biochemical, TR-FRET, high throughput, primary screen; AID 743269, 2014; HIV-1 integrase (with human LEDGF/p75); TR-FRET IN-LEDGF/p75 DNA integration, Eu/Cy5; 0.64% of 370,000 active; inhibition, % at 3.7 µM;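 active = inhibition above the screen-wide mean plus 3 SD, cut at about 13% in these data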;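 also: signal is the Cy5 over europium emission ratio at 671 and 618 nm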
KLK7 zymogen act = proKLK7 zymogen activators, primary screen, biochemical, fluorescence intensity; purified proKLK7, EDANS-DABCYL substrate fluorescence; 100% is mature enzyme control, 0% vehicle; AID 652039, 2013; activation, % at 7 µM; 0.9% of 370,000 active;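 active = activation above the mean of all tested compounds plus 3 SD, computed per campaign excluding outliers beyond control limits, cut at about 13% in these data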
A number is an active result; 0 = inactive; - = no result shown; + = active, no number. Hits are enriched below; roughly 3.1% of the tested compounds scored in any of these assays.

SMILES	MBD2 DNA inh	UHRF1 MBD2 ctr	Rin1 Abl inh	Neddyl block	LEDGF integ inh	KLK7 zymogen act
O=C1CCC/C=C\C[C@@H](CC(=O)N(CCO)Cc2ccccc2)C(=O)N[C@H](c2ccccc2)CO1	0	22.1	0	0	0	0
CCn1c2ccccc2c2cc(NC(=O)CNCC3CCCO3)ccc21 (stereo not drawn)	0	0	0	0	0	0
O=C(CCN1C(=O)C2C3C=CC(C3)C2C1=O)NCc1cccnc1 (stereo not drawn)	0	22	0	0	0	0
CCCC(=O)N/C(N)=N/c1nc(C)c2ccccc2n1	0	34	0	0	0	0
COCCOC(=O)c1[nH]c2c(c1C)C(=O)CC(c1ccco1)C2 (stereo not drawn)	0	33	0	0	16	0
Cc1ccc(Cl)cc1N1CCN(c2cccc[n+]2C)CC1	0	0	0	0	0	0
COc1ccc(NC2=C(C(C)=O)C(c3ccccc3)C(C(C)=O)C(C)(O)C2)cc1 (stereo not drawn)	0	61.3	0	0	0	0
CCCCCCSC1=C(C#N)C(c2ccc(C)o2)CC(=O)N1 (stereo not drawn)	0	0	0	0	0	0
CC1(C(=O)NC2CCN(Cc3ccccc3)CC2)CCN1Cc1ccc2ccccc2c1 (stereo not drawn)	0	0	0	0	0	0
CN(Cc1ccco1)S(=O)(=O)c1cc(F)ccc1CN1C(=O)c2cccnc2C1=O	0	24	0	0	0	0
O=C(Cc1ccccc1F)N1CCC(n2nnc3ncccc32)CC1	0	0	-	-	0	0
COC(=O)c1cn(C(=O)c2ccccc2Cl)c2ccccc12	0	25	0	0	0	0
Cc1cc(C)c2nc(NNC(=O)c3ccc(S(=O)(=O)N4CC(C)CC(C)C4)cc3)sc2c1 (stereo not drawn)	0	0	0	0	15	0
O=C(Cn1c(=O)n(Cc2ccco2)c(=O)c2c3c(sc21)CCCC3)Nc1ccccc1	0	0	0	0	0	0
CC(C)C(C(=O)NCc1ccccc1)N1CCN(c2ccccc2F)CC1 (stereo not drawn)	0	0	-	0	0	0
CCCOC(=O)CCCCCCCCC(O)CN1CCCCC1 (stereo not drawn)	0	23	0	0	0	0
Cc1ccc2cccc(OC(=O)/C=C\c3ccccc3)c2n1	0	27	0	0	0	0
CCCCN1C(=O)C(=O)NC[C@@H]1CC1CCCCC1	0	48	-	0	0	0
Cc1ccc(C(=O)NCC(=O)N(C)CC(=O)Nc2c(Cl)cccc2Cl)s1	0	23	0	0	0	0
CSCCC(NC(=O)c1ccccc1Cl)C(=O)N1CCCCC1 (stereo not drawn)	0	41	0	0	0	0
N=C1/C(=C/c2ccc(Br)o2)C(=O)N=C2SC(CC(=O)N3CCCC3)=NN12	0	0	0	0	16	0
Cc1cccc(Nc2ncnc3onc(-c4cccc(Cl)c4)c23)c1C	0	24	0	0	0	0
O=S(=O)(O)c1cccc2c(N=Nc3ccc(O)c4ncccc34)cccc12	-	-	14.9	0	-	-
CC1CC(C)CN(S(=O)(=O)N2CCCC(C(=O)NCc3ccccc3Cl)C2)C1 (stereo not drawn)	0	22	0	0	0	0
Oc1ccccc1/C=N/NC(=S)NC1CC2CC1C1C=CCC21 (stereo not drawn)	0	0	0	+	0	0
SMILES	MBD2 DNA inh	UHRF1 MBD2 ctr	Rin1 Abl inh	Neddyl block	LEDGF integ inh	KLK7 zymogen act
CCN(CC)S(=O)(=O)c1ccc(/C=C/C(=O)OCC(=O)N(C(C)C)C(C)C)cc1	0	0	0	0	0	0
COC(=O)CCCCCCCCCCN1CCCCC1	0	0	0	0	0	0
CCNc1nc(NCC)nc(N/N=C/c2ccc(OC)cc2)n1	0	53	0	0	0	0
CCC[C@H]1[C@@H](OC(=O)NCc2ccccc2)CC[C@@]23CCCN2C(=O)CCC[C@@H]13	0	0	-	-	0	-
CSc1ncccc1C(=O)OCC(=O)NCCCc1ccccc1	0	0	0	0	0	0
Cc1cc(Br)c(OCc2ccc(C(=O)N/N=C/c3ccc[nH]3)cc2)c(Br)c1	0	0	0	+	0	0
O=S(=O)(Nc1cc(Sc2cccc3cccnc23)c(O)c2ccccc12)c1ccc(F)cc1	0	0	-	-	24	0
CN(C)C(=O)c1cc2c(c(-c3cccc(-c4ccccc4F)c3)n1)[C@@H](CCO)N(S(C)(=O)=O)C2	0	92	-	0	0	0
CN(CC(=O)Nc1ccccc1Cl)C(=O)c1cccc(-n2cccc2)c1	0	0	0	0	0	0
COc1ccc(N(C)C(=O)Nc2ccc3c(c2)nnn3C)cc1	0	0	0	0	0	0
COc1cccc(CN2CC(C(=O)NCC3CCOCC3)CCC2=O)c1 (stereo not drawn)	0	0	0	0	0	0
COc1ccccc1C(=O)N1CCN(C(=O)[C@H]2O[C@@H](n3cnc4c(N)ncnc43)[C@H](O)[C@@H]2O)CC1	0	24	0	0	0	0
CCOC(=O)[C@@]12CN(C(=O)OC(C)(C)C)CC=C1N(Cc1ccc(OC)cc1)C(=O)[C@H]2CC(=O)NCc1cccc2ccccc12	0	0	-	-	0	0
COC(=O)CCCn1cc(CN2CC(N3CCN(C)CC3)CS2(=O)=O)nn1 (stereo not drawn)	0	24	-	0	0	0
Clc1ccc2c(SCC3CO3)c3ccccc3nc2c1 (stereo not drawn)	0	72	0	0	0	0
Cc1ccc(N(CC(=O)NCc2ccc(F)cc2)C(=O)c2snc(C(N)=O)c2N)cc1C	0	0	0	0	0	0
CN1CCN(C(=O)/C(=C\c2cccs2)NC(=O)c2ccccc2)CC1	0	0	0	0	0	0
Nc1[nH]c(C(=O)c2ccc(Br)cc2)c(-c2ccc3ccccc3c2)c1C(=O)NCCc1c[nH]c2ccccc12	0	0	-	-	0	0
O=S(=O)(O)c1cc(O)c2ccc(Nc3ccccc3)cc2c1	36	64	0	+	32	0
Cc1cc(Oc2ccc(C#N)cc2)nc(NCc2ccccc2)n1	0	0	0	0	0	0
COc1ccccc1C(=O)C1CCCN(C(=O)c2cnn(C(C)C)c2)C1 (stereo not drawn)	0	0	0	0	0	0
Cc1nn(C(C)C)c(C)c1CN1CCC(C(=O)Nc2cccc(-c3cccc(F)c3)c2)CC1	0	0	0	0	0	0
